Test results: PubChem BioAssay (EPA / NIEHS)
Inconclusive results are not listed. Activity calls are given as the source filed them. How the source made its calls: active means hit-call score of the fitted dose curve at least 0.9, where 1 is the maximum; inconclusive means response in the unintended direction; inactive means score below 0.9.

Key:
[1] = read-out: Cytochrome P450 2C19 (Homo sapiens) (UniProt P33261); test: CLD_CYP2C19_6hr: CellzDirect (CLD) Gene Expression Assay for xenobiotic metabolism (CYP2C19) at 6 hours (AID 2283678)
In short: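 Primary human hepatocytes from two donor preparations were dosed daily, with 0.2% DMSO as vehicle, and harvested 6 h after dosing. CYP2C19 mRNA induction was measured by qNPA chemiluminescence and fitted as gain of signal against DMSO.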

[2] = read-out: Broad substrate specificity ATP-binding cassette transporter ABCG2 (Homo sapiens) (UniProt Q9UNQ0); test: CLD_ABCG2_24hr: CellzDirect (CLD) Gene Expression Assay for ABC Transporter (ABCG2) at 24 hours (AID 2283685)
In short: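 Primary human hepatocytes were dosed daily with ToxCast chemicals at multiple concentrations (vehicle 0.2% DMSO). ABCG2 mRNA was measured at 24 h by qNPA chemiluminescence; induction was scored as gain of signal versus DMSO.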

[3] = read-out: HMG-CoA synthase (HMGCS2), HMGCS2 (gene 3158); test: CLD_HMGCS2_24hr: CellzDirect (CLD) Gene Expression Assay for HMG-CoA synthase (HMGCS2) at 24 hours (AID 2283691)
Description: (§1) CLD_24hr is a cell-based, multiplexed-readout assay that uses hepatocyte, a human liver primary cell, with measurements taken at 24 hours after chemical dosing in a 96-well plate.CLD_HMGCS2_24hr is one of 16 assay component(s) measured or calculated from the CLD_24hr assay. It is designed to make measurements of mRNA induction, a form of inducible reporter, as detected with chemiluminescence signals by Quantitative Nuclease Protection Assay (qNPA) technology.Data from the assay component CLD_HMGCS2_24hr was analyzed at the endpoint, CLD_HMGCS2_24hr, in the positive analysis fitting direction relative to DMSO as the negative control and baseline of activity. […] Furthermore, this assay endpoint can be referred to as a primary readout. […]
(§2) Human hepatocyte cultures were treated daily for two consecutive days with fresh dosing solutions containing appropriate concentrations of the 320 ToxCast chemicals (chemical identities were blinded to CellzDirect and other ToxCast collaborators), vehicle control (0.2% DMSO), and positive control inducers as summarized in Table 1. […] Cultures for each treatment group (i.e., media, vehicle [0.2% DMSO], positive control inducers [multiple concentrations], and the ToxCast chemicals [multiple concentrations]) were observed and cell morphology was assessed relative to vehicle control cultures at each harvest time point (0, 6, 24, or 48 h). […]

[4] = read-out: alkyl and aryl transferase (GSTA2), GSTA2 (gene 2939); test: CLD_GSTA2_24hr: CellzDirect (CLD) Gene Expression Assay for alkyl and aryl transferase (GSTA2) at 24 hours (AID 2283693)
Description: as §1, with “plate.CLD_GSTA2_24hr” for “plate.CLD_HMGCS2_24hr”, “CLD_GSTA2_24hr” for “CLD_HMGCS2_24hr”, “CLD_GSTA2_24hr,” for “CLD_HMGCS2_24hr,”
as §2

[5] = read-out: HMG-CoA synthase (HMGCS2), HMGCS2 (gene 3158); test: CLD_HMGCS2_6hr: CellzDirect (CLD) Gene Expression Assay for HMG-CoA synthase (HMGCS2) at 6 hours (AID 2283682);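 further: actives raise HMGCS2 transcript above the 0.2% DMSO vehicle baseline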
In short: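 Primary human hepatocytes dosed daily with fresh chemical, 0.2% DMSO vehicle; HMGCS2 mRNA measured at 6 h by qNPA chemiluminescence. Gain of signal fitted against DMSO; cytotoxicity flagged from phase-contrast morphology.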

Cytochrome P450 2C19 (Homo sapiens), sequence (P33261 whole entry, looked up): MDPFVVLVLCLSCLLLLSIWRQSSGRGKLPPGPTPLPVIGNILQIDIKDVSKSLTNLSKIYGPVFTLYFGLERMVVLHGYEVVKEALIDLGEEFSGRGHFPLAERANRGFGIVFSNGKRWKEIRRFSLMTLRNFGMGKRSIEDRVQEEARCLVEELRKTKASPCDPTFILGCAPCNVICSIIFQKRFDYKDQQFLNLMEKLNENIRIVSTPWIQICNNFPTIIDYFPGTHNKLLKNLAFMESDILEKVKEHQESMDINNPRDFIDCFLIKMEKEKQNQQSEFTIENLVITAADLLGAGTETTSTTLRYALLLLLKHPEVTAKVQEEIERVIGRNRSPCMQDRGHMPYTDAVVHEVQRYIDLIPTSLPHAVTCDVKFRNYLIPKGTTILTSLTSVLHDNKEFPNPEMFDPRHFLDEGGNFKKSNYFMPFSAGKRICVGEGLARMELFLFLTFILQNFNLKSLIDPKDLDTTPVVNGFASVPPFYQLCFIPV
Broad substrate specificity ATP-binding cassette transporter ABCG2 (Homo sapiens), sequence (Q9UNQ0 whole entry, looked up): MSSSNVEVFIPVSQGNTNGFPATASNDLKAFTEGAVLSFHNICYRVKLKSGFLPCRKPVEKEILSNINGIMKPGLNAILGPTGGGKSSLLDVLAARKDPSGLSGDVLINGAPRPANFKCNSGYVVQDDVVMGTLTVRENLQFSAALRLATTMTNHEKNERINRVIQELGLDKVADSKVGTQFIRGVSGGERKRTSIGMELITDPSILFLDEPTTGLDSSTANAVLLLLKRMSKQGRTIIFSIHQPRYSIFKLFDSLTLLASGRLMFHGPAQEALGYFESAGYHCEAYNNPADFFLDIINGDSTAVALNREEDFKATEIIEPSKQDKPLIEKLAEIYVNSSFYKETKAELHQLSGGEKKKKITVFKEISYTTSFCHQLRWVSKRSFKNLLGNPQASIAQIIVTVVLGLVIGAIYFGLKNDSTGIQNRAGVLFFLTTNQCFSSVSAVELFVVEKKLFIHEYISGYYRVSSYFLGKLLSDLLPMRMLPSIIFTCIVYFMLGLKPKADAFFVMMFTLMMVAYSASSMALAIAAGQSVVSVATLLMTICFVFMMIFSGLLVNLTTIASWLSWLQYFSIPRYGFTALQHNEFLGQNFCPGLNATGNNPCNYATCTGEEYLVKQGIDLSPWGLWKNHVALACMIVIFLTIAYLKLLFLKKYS

Row | SMILES | outcome [1] | outcome [2] | outcome [3] | outcome [4] | outcome [5]
1 | CCSC(=O)N(CC)C1CCCCC1 | inactive | inactive | inactive | inactive | 
2 | CCNc1nc(NC(C)C)nc(SC)n1 | inactive |  |  | inactive | inactive
3 | CN(C)c1nc(=O)n(C2CCCCC2)c(=O)n1C |  |  |  |  | inactive
